# Test results: PubChem BioAssay
# Inconclusive results are not listed. Activity calls are given as the source filed them.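 The calls were made as follows, unless noted: active = inhibition above 50%, about 3 SD of the validation set; inactive = the rest.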
# Legend:
# [1] = rapamycin-like changes in RPL19A-GFP expression – cell-based, S. cerevisiae, multiplex flow cytometry, primary screen (AID 1862; in the data active = percent of DMSO control GFP below about 86%;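 also: lower values mimic rapamycin by blocking the RPL19A rise seen in DMSO cells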); conditions: S. cerevisiae RPL19A-GFP strain, flow cytometry fluorescence, 3 h; at 10 µM; stronger effect = lower value
# [2] = TOR pathway GLN3 branch reporter MEP2-GFP changes – S. cerevisiae, multiplex flow cytometry, primary screen (AID 1867;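 active = GFP response, as percent of the DMSO control, above the screen-wide mean plus 3 SD, about 139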;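 also: median GFP channel fluorescence of barcode-gated MEP2-GFP cells measured by flow cytometry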); conditions: S. cerevisiae MEP2-GFP strain, 3 h, at 10 µM, stronger effect = higher value, 100% means same as DMSO wells
# [3] = TOR pathway RTG branch CIT2 reporter changes – S. cerevisiae, GFP fusion, multiplex flow cytometry, primary screen (AID 1870;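 active = percent response above a set limit, the screen-wide mean plus 3 SD, cut at about 130% in these data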;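 also: barcoded CIT2-GFP strain pooled with four other GFP strains with rapamycin as positive control; median GFP fluorescence per well over plate mean of DMSO wells so 100% = DMSO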); conditions: S. cerevisiae CIT2-GFP expression, 3 h, at 10 µM, stronger effect = higher value
# [4] = TOR pathway LAP4-GFP level changes – S. cerevisiae, multiplex flow cytometry, primary screen (AID 1873;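 active = GFP signal, as percent of the solvent control, above the screen mean plus 3 SD, about 149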); conditions: S. cerevisiae LAP4-GFP expression, 3 h, at 10 µM, stronger effect = higher value
# [5] = yeast AGP1-GFP level changes, GLN3 branch – cell-based, multiplex flow cytometry, S. cerevisiae, primary screen (AID 1887;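 active = GFP signal above the screen-wide mean plus 3 SD, that is over about 124.5% of the solvent control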;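 also: AGP1-GFP fusion strain of S. cerevisiae within a five-strain barcoded multiplex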); conditions: 3 h, at 10 µM, stronger effect = higher value
# [6] = hit retest on RPL19A-GFP reporter strain – cell-based, S. cerevisiae, flow cytometry, cherry picks, mother/daughter gates, confirmation (AID 2270;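 active = GFP response below 50% of the DMSO control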); conditions: 3 h, at 10 µM, stronger effect = lower value, 100 = same GFP as DMSO wells
# [7] = yeast TOR pathway reporter LAP4-GFP change – cell-based, cherry picks, flow cytometry, mother/daughter gates, confirmation (AID 2271;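 active = GFP response above 150% of the DMSO control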;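 also: ratio of sample to DMSO plate mean so 100% equals DMSO level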); conditions: S. cerevisiae LAP4-GFP strain, 3 h, at 10 µM, stronger effect = higher value, 100 means same as DMSO control
# [8] = TOR pathway reporter MEP2-GFP, retest of hits – S. cerevisiae, flow cytometry GFP, cherry picks, confirmation (AID 2272;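 active = GFP response above 150% of the DMSO control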;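 also: ratio of well signal to plate DMSO mean so 100% equals DMSO level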); conditions: S. cerevisiae MEP2-GFP strain, 3 h, at 10 µM, stronger effect = higher value
# [9] = TOR pathway CIT2 reporter hit retest – S. cerevisiae, GFP fusion, cherry picks, mother/daughter gates, confirmation (AID 2274;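 active = GFP response above 150% of the DMSO level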); conditions: S. cerevisiae CIT2-GFP strain, flow cytometry, 3 h, at 10 µM, stronger effect = higher value
# [10] = reduced mouse 2C T cell binding to pMHC/ICAM-1 vesicles – MLPCN validation set, flow cytometry, LFA-1/ICAM-1 modulator project, pilot screen (AID 2523;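 active = response below a set limit, under 55% cells CD8-positive and vesicle-bound, and CD8 cells' 90th-percentile brightness under 279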;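 as to vesicle binding response: mean PE anti-B7-1 fluorescence of CD8+ cells relative to row control; 100% = QL9-loaded vesicles with DMSO vehicle in the same plate row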); conditions: 2C mouse CD8+ T cells, at 7 µM, stronger effect = lower value; double positive events: measured here: CD8+/vesicle+ event percentage
# [11] = target: Integrin beta-1 (Homo sapiens) + Integrin alpha-4 (Homo sapiens) (UniProt P13612+P05556); assay: alpha4beta1 integrin LIBS antibody binding reduction – U937 cells, HUTS-21 mAb, flow cytometry, validation set, VLA-4 allosteric modulator project, pilot screen (AID 2674); conditions: HUTS-21 LIBS mAb binding, at 6.7 µM, stronger effect = higher value, binding induced by LDV ligand;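 also: antibody binding induced by the VLA-4 ligand LDV present at three times its Kd; 0% = LDV ligand with antibody and no compound and 100% = antibody without LDV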
# Chain of Integrin beta-1 (Homo sapiens) + Integrin alpha-4 (Homo sapiens) (P05556 whole entry, looked up): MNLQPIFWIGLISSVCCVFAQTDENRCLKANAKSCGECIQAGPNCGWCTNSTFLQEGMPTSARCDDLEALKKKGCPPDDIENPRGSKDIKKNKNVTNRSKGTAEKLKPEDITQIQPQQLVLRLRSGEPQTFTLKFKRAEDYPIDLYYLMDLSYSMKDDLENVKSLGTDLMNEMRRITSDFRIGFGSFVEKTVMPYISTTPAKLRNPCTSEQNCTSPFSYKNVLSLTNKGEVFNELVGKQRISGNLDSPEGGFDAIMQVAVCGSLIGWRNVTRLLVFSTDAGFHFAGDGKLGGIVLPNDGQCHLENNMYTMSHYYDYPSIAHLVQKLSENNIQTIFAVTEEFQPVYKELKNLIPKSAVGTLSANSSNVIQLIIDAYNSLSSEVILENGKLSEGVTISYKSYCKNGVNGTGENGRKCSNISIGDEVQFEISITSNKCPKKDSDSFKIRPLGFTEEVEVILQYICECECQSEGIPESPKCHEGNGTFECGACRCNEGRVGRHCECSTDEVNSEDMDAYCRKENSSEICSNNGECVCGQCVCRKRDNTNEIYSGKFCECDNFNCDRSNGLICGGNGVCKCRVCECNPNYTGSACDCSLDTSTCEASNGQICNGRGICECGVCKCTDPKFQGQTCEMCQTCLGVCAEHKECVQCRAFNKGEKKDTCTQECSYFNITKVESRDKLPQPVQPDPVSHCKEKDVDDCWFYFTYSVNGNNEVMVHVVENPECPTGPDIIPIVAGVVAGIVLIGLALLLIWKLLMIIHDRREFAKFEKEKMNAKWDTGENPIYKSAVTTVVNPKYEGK
# Chain of Integrin beta-1 (Homo sapiens) + Integrin alpha-4 (Homo sapiens) (P13612 whole entry, looked up): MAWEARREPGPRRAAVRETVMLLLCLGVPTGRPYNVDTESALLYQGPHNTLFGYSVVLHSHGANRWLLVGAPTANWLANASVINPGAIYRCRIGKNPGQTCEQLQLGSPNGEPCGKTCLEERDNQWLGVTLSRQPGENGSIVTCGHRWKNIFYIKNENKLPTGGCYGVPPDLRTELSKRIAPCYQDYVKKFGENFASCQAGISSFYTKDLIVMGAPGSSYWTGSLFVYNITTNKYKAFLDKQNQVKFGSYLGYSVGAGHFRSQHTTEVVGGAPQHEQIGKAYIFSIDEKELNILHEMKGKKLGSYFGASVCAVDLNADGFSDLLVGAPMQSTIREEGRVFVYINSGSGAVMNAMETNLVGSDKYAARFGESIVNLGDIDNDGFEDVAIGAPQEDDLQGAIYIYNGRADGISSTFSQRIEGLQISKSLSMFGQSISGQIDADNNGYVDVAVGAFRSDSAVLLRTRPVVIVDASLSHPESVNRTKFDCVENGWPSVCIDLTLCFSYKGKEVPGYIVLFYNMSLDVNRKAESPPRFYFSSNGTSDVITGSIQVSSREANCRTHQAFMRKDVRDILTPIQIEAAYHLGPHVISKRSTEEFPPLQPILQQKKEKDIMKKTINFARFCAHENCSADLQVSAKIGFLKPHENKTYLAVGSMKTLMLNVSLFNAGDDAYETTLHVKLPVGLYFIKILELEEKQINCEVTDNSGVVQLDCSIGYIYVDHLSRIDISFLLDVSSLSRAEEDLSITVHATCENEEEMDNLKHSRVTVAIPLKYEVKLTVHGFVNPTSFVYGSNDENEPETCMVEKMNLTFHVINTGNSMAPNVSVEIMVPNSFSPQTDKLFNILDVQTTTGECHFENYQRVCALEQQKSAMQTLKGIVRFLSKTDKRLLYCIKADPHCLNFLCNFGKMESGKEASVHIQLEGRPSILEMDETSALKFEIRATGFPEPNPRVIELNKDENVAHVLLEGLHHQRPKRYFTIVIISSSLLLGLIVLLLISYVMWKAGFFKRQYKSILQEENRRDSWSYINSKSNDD
# [12] = calorie-restriction mimetic ROS inhibitors, yeast – validation compound set, pilot screen (AID 2706;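 active = superoxide response below 65% of plate, a cut near 3 SD across the whole screen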;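 also: yeast exposed to compound for one week at 30 degrees C before staining; 100% = mean of all compound wells on the same plate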); conditions: S. cerevisiae aging, superoxide DHE fluorescence; at 10 µM; stronger effect = lower value
# [13] = target: Beta-adrenergic receptor kinase 1 (Homo sapiens) (UniProt P25098); assay: GRK2 binders displacing RNA aptamer, biochemical, validation, human GRK2, bead flow cytometry (AID 488806;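 active = aptamer binding inhibition above 30%, about 3 SD of noise from non-fluorescent compounds; inactive = inhibition at or below 30%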); conditions: bead-bound GRK2, FAM-aptamer displacement, at 10 µM, stronger effect = higher value
# Chain of Beta-adrenergic receptor kinase 1 (Homo sapiens) (P25098 whole entry, looked up): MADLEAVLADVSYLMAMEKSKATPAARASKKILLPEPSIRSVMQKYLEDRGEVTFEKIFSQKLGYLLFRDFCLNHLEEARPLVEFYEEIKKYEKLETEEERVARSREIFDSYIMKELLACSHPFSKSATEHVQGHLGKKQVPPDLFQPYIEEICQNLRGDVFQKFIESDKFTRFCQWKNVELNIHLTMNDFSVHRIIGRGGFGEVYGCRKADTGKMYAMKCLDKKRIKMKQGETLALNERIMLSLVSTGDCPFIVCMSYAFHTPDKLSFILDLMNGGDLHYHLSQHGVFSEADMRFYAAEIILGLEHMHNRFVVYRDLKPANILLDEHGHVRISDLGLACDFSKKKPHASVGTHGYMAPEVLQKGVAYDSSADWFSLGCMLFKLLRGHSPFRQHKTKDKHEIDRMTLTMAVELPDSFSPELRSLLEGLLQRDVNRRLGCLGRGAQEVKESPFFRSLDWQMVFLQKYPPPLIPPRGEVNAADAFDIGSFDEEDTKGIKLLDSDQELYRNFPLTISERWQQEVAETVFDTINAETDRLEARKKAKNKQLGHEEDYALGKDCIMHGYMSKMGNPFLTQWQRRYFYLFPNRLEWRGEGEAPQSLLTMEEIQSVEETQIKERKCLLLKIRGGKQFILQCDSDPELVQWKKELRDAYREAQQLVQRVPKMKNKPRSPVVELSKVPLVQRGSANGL
# [14] = target: AP-2 complex subunit beta (Homo sapiens) (UniProt P63010); assay: beta-arrestin/AP2 interaction blockers – biochemical, validation set, GST-AP2 beads, flow cytometry, pilot screen (AID 504541;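 active = inhibition above 54%, about 3 SD of non-fluorescent compounds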;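 also: AP2 carries R879A mutation and is captured from E. coli lysate; bead-bound FITC arrestin peptide fluorescence measuring arrestin peptide binding to AP2; 0% = DMSO wells and 100% = excess unlabeled arrestin peptide control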); conditions: FITC arrestin peptide, at 10 µM, stronger effect = higher value, AP2 beta2 appendage fragment, R879A mutant
# Chain of AP-2 complex subunit beta (Homo sapiens) (P63010 whole entry, looked up, the tested form may be a part, one chain of several): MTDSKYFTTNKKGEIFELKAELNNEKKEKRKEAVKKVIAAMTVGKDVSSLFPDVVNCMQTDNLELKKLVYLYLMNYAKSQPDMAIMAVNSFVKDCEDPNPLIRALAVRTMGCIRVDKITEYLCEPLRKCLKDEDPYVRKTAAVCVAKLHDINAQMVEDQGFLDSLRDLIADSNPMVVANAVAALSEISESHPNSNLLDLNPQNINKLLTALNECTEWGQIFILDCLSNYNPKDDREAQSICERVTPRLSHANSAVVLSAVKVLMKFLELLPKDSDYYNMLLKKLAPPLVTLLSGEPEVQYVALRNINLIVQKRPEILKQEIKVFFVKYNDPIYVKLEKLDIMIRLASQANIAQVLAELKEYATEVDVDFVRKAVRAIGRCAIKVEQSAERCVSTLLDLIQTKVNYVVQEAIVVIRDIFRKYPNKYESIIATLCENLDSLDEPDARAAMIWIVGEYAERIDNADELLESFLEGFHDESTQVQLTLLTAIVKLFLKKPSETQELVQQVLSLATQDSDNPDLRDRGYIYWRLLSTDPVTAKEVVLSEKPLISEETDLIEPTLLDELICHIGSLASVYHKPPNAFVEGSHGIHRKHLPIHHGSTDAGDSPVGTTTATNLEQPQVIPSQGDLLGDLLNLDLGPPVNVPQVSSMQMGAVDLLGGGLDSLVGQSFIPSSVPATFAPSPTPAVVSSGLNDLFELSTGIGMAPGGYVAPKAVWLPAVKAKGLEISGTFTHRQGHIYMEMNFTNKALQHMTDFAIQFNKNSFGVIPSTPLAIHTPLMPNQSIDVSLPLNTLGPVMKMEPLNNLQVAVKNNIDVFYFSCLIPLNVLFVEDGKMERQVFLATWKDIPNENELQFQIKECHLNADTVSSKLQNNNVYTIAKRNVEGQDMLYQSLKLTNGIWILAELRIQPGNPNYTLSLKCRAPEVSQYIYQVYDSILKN
# [15] = cytosolic pH regulators acting via V-ATPase – S. cerevisiae, pHLuorin, HTS validation (AID 504600; in the data active = response above about 15%;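 also: plate controls were DMSO for no effect and reference compound for full effect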); conditions: V-ATPase proton transport, at 10 µM, stronger effect = higher value
# [16] = system: anti-desmoglein-3 scFv antibody binding to human DSG3; assay: blockers of pathogenic pemphigus antibody–desmoglein-3 binding – biochemical, validation compound set, bead-based, flow cytometry, pilot screen (AID 588368;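 active = binding below the plate cutoff, the plate median minus 3 SD, with a reading above zero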;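 also: signal is the median channel fluorescence of bead-bound GFP antibody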); conditions: Protein G beads, DSG3-Fc, scFv-GFP binding, at 10 µM, stronger effect = lower value
# [17] = target: ATP-binding cassette sub-family B member 6 (Homo sapiens) (UniProt Q9NP58); assay: blockers of ABCB6-driven porphyrin uptake – K562-ABCB6 cells, flow cytometry, validation set, pilot screen (AID 588550;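 active = inhibition above the screen-wide mean plus 3 SD, about 51%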;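 also: 0% = DMSO wells and 100% = benzethonium chloride 70 µM positive control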); conditions: K562-ABCB6 porphyrin accumulation, 1 h, at 10 µM, stronger effect = higher value
# Chain of ATP-binding cassette sub-family B member 6 (Homo sapiens) (Q9NP58 whole entry, looked up): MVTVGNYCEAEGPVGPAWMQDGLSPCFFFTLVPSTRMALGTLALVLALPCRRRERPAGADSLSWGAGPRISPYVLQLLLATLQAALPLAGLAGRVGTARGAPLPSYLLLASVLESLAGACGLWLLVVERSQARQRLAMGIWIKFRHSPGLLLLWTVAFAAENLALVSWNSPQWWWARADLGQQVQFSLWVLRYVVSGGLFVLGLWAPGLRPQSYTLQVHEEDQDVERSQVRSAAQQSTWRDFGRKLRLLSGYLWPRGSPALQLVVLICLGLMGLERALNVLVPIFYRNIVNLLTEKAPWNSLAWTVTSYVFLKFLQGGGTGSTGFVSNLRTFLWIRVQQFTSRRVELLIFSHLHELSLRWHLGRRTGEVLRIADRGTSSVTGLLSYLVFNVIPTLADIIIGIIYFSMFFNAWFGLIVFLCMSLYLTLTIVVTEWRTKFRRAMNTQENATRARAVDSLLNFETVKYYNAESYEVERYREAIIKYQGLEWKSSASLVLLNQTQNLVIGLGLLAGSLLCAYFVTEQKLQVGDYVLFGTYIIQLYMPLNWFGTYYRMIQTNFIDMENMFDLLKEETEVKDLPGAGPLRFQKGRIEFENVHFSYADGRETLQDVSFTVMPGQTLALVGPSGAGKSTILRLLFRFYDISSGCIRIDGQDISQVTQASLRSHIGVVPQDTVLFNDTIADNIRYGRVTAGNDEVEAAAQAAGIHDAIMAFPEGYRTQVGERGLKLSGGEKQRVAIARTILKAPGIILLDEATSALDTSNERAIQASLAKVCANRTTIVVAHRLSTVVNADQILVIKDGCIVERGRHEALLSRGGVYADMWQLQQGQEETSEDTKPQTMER
# [18] = AML differentiation inducers, ER-HoxA9 marrow cells – cell-based, GFP/MAC1 double positive, flow cytometry, validation set, primary screen (AID 588685;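 active = differentiation response of at least 50%, scaled between solvent and reference control, from cells with both markers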;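 also: compound exposure lasts four days before antibody staining and flow analysis; 0% = DMSO wells and 100% = 5 µM fulvestrant positive control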); conditions: stronger effect = higher value, normalized: vehicle 0, fulvestrant 100
# [19] = target: Beta-2 adrenergic receptor (Homo sapiens) (UniProt P07550); assay: agonist-induced loss of surface beta2AR – cell-based, FAP fluorogen, flow cytometry, validation set, pilot screen (AID 504459;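 active = percent response above 42, roughly 3 SD of non-fluorescent test compounds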;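 also: agonist-driven loss of surface beta2AR via internalization measured by FAP dye flow cytometry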); conditions: Am2.2-beta2AR cells, at 10 µM, stronger effect = higher value
# Chain of Beta-2 adrenergic receptor (Homo sapiens) (P07550 whole entry, looked up): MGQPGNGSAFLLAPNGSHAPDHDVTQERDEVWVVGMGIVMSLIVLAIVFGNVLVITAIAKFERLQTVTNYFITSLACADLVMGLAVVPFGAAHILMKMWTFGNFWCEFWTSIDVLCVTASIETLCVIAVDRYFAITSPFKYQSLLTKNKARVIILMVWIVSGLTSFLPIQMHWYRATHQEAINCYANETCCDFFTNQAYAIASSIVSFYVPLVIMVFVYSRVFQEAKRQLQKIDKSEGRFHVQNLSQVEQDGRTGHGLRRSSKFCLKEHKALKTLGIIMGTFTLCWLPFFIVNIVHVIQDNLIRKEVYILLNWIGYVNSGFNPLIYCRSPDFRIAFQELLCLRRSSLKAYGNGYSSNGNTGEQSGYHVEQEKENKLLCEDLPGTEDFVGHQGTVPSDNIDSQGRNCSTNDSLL
# [20] = Nile Red efflux blockade in pump-expressing yeast – validation compound set, multiplex, phenotypic, pilot screen (AID 588506;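 active = efflux inhibition above 0.42, the validation set average plus 4 SD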;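 also: Nile Red retained in cells so higher fluorescence means more efflux inhibition; 0 = negative control wells and 1 = enniatin B 25 µM full block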); conditions: S. cerevisiae pump-expressing triplex, Nile Red efflux flow cytometry; at 10 µM; stronger effect = higher value; the pumps come from Candida albicans
# [21] = measured here: daughter cell gate
# [22] = measured here: mother cell gate
# [23] = measured here: daughter cell gate response
# [24] = measured here: mother cell gate response
structure (smiles),measurement,setting,value
C[C@]12CCC(=O)C=C1CC[C@@H]1[C@@H]2[C@@H](O)C[C@@]2(C)[C@H]1CC[C@]2(O)C(=O)CO,percent of DMSO control GFP,[1],108% (inactive)
same,GFP response vs DMSO,[2],105% (inactive)
same,percent response of DMSO control,[3],111% (inactive)
same,GFP response vs DMSO,[4],105% (inactive)
same,"GFP response, % of DMSO",[5],111% (inactive)
same,GFP response vs DMSO,[6],104% (inactive)
same,GFP response vs DMSO,[6]; [21],102%
same,GFP response vs DMSO,[6]; [22],104%
same,GFP response relative to DMSO,[7],96.2% (inactive)
same,GFP response relative to DMSO,[7]; [23],98.7%
same,GFP response relative to DMSO,[7]; [24],98.3%
same,GFP response vs DMSO,[8],100% (inactive)
same,"GFP response, % of DMSO",[9],104% (inactive)
same,"GFP response, % of DMSO",[9]; [21],99.7%
same,"GFP response, % of DMSO",[9]; [22],105%
same,double positive events,[10],58.4%
same,vesicle binding response,[10],165% (inactive)
same,inhibition,[11],10.9% (inactive)
same,superoxide response (% of plate),[12],99.2% (inactive)
same,aptamer binding inhibition,[13],-2% (inactive)
same,inhibition,[14],29.5% (inactive)
same,response,[15],-1.08% (inactive)
same,binding (% of control),[16],95.4% (inactive)
same,inhibition,[17],3% (inactive)
same,differentiation response,[18],-18% (inactive)
NS(=O)(=O)c1cc2c(cc1C(F)(F)F)NC(Cc1ccccc1)NS2(=O)=O (stereo not drawn),percent of DMSO control GFP,[1],89.8% (inactive)
same,GFP response vs DMSO,[2],140% (active)
same,percent response of DMSO control,[3],106% (inactive)
same,GFP response vs DMSO,[4],82.5% (inactive)
same,"GFP response, % of DMSO",[5],90.8% (inactive)
same,GFP response vs DMSO,[6],95% (inactive)
same,GFP response vs DMSO,[6]; [21],96%
same,GFP response vs DMSO,[6]; [22],97.1%
same,GFP response relative to DMSO,[7],97.7% (inactive)
same,GFP response relative to DMSO,[7]; [23],96.5%
same,GFP response relative to DMSO,[7]; [24],97.5%
same,GFP response vs DMSO,[8],97.5% (inactive)
same,"GFP response, % of DMSO",[9],102% (inactive)
same,"GFP response, % of DMSO",[9]; [21],104%
same,"GFP response, % of DMSO",[9]; [22],104%
same,double positive events,[10],64.3%
same,vesicle binding response,[10],176% (inactive)
same,inhibition,[11],7.43% (inactive)
same,superoxide response (% of plate),[12],85% (inactive)
same,aptamer binding inhibition,[13],7% (inactive)
same,response,[19],1.02% (inactive)
same,inhibition,[14],21.3% (inactive)
same,response,[15],-2.03% (inactive)
same,binding (% of control),[16],97.4% (inactive)
same,efflux inhibition (fraction of control),[20],0.05 (inactive)
same,inhibition,[17],6% (inactive)
same,differentiation response,[18],-0.82% (inactive)
CC(=O)O[C@]1(C(C)=O)CC[C@H]2[C@@H]3C[C@H](C)C4=CC(=O)CC[C@]4(C)[C@H]3CC[C@@]21C,percent of DMSO control GFP,[1],98.4% (inactive)
same,GFP response vs DMSO,[2],106% (inactive)
same,percent response of DMSO control,[3],90.8% (inactive)
same,GFP response vs DMSO,[4],84.8% (inactive)
same,"GFP response, % of DMSO",[5],95.7% (inactive)
same,GFP response vs DMSO,[6],94.3% (inactive)
same,GFP response vs DMSO,[6]; [21],95.7%
same,GFP response vs DMSO,[6]; [22],97.2%
same,GFP response relative to DMSO,[7],98.8% (inactive)
same,GFP response relative to DMSO,[7]; [23],97.9%
same,GFP response relative to DMSO,[7]; [24],98.5%
same,GFP response vs DMSO,[8],93.3% (inactive)
same,"GFP response, % of DMSO",[9],101% (inactive)
same,"GFP response, % of DMSO",[9]; [21],102%
same,"GFP response, % of DMSO",[9]; [22],101%
same,double positive events,[10],63.9%
same,vesicle binding response,[10],241% (inactive)
same,inhibition,[11],-3.57% (inactive)
same,aptamer binding inhibition,[13],-1% (inactive)
same,response,[19],3.07% (inactive)
same,inhibition,[14],-9.79% (inactive)
same,response,[15],-0.42% (inactive)
same,binding (% of control),[16],100% (inactive)
same,efflux inhibition (fraction of control),[20],0.08 (inactive)
same,inhibition,[17],20% (inactive)
same,differentiation response,[18],10% (inactive)
